From PubChem BioAssay (Tox21) come the findings set out here.

Experiment [1] in a line: Human pregnane X receptor (PXR) small molecule agonists, qHTS cell viability counter screen (AID 1346977). Also: nearly all actives have a fitted effect of over 50% in size. An outline of the steps:
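Viability counter screen: CellTiter-Fluor signal in PXR-Luc HepG2 cells, 24hr compound exposure, 37C, 5% CO2.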

Experiment [2] can be described thus: Caspase-3/7 induction in HepG2 cells by small molecules, qHTS assay (AID 1346978). Also: nearly all actives have a fitted effect of over 15% in size. An outline of the steps: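 Wild-type HepG2 cells, 2,000/well, settled 5 hr at 37 C and 5% CO2, then compound-treated for 17 hr; caspase-3/7 activity read by luminescent Caspase-Glo 3/7 after 30 min at room temperature.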
A short description of experiment [3]: Caspase-3/7 induction in CHO-K1 cells by small molecules, qHTS cell viability counter screen (AID 1346979). Also: nearly all actives have a fitted effect of over 35% in size. Also: potency is read from the fitted curve at half-maximal effect. An outline of the steps:
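Viability readout by fluorescence (CellTiter-Fluor) on wild-type CHO-K1 cells exposed for 16hr at 37C and 5% CO2 to compounds delivered in DMSO; reagent incubated 1hr before reading.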

Experiment [4] is described as follows: Caspase-3/7 induction in CHO-K1 cells by small molecules, qHTS assay (AID 1346980). Also: nearly all actives have a fitted effect of over 15% in size. In a few lines: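 Wild-type CHO-K1 cells exposed to compounds for 17hr at 37 C, 5% CO2. Caspase-3/7 activity then measured by Caspase-Glo 3/7 luminescence after 30min at room temperature.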
Experiment [5] can be described thus: Caspase-3/7 induction in HepG2 cells by small molecules, qHTS cell viability counter screen (AID 1346981). Also: series mostly up to about 92 µM; nearly all actives have a fitted effect of over 30% in size. An outline of the steps: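 Counter screen for cytotoxicity: HepG2 exposed 16 hr to compounds, then CellTiter-Fluor viability signal (fluorescence, 1 hr reagent incubation).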
Experiment [6] concerns the target Cytochrome P450 2D6 (Homo sapiens) (UniProt P10635). The experiment in a line: Cytochrome P450 Family 2 Subfamily D Member 6 (CYP2D6) small molecule antagonists: luciferase reporter qHTS assay (AID 1671196). Also: nearly all actives have a fitted effect of over 50% in size. Also: potency is read from the fitted curve at half-maximal effect. As to activity change, negative = inhibition: series mostly up to about 120 µM. In a few lines: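 Inhibition of CYP2D6 was gauged by loss of luminescence, since light produced tracks the luciferin generated from a proluciferin substrate. A 10 min room-temperature preincubation preceded 1 h NADPH-supported turnover.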

Experiment [7] addresses Cytochrome P450 2C9 (Homo sapiens) (UniProt P11712). The experiment in a line: Cytochrome P450 Family 2 Subfamily C Member 9 (CYP2C9) small molecule antagonists: luciferase reporter qHTS assay (AID 1671198). Also: nearly all actives have a fitted effect of over 50% in size. Also: potency is read from the fitted curve at half-maximal effect. As to activity change, negative = inhibition: series mostly up to about 120 µM. An outline of the steps: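 P450-Glo proluciferin substrate with CYP2C9 enzyme; 10 min RT preincubation, then NADPH regeneration 1 h at 37C; luciferin detection reagent 20 min RT, luminescence in relative luminescence units.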
For orientation: Reporter assays use an easily measured gene product as a stand-in for the process of interest.

Experiment [8] deals with Cytochrome P450 1A2 (Homo sapiens) (UniProt P05177). The experiment in a line: Cytochrome P450 Family 1 Subfamily A Member 2 (CYP1A2) small molecule antagonists: luciferase reporter qHTS assay (AID 1671199). Also: nearly all actives have a fitted effect of over 50% in size. Also: potency is read from the fitted curve at half-maximal effect. As to activity change, negative = inhibition: series mostly up to about 120 µM. In a few lines: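 Signal from luciferin formed by CYP1A2 from a proluciferin substrate is read as luminescence, expressed in relative luminescence units. Compounds sit with enzyme 10 min, NADPH-driven reaction runs 1 h, all at room temperature.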
Cytochrome P450 1A2 (Homo sapiens), sequence (P05177 whole entry, looked up): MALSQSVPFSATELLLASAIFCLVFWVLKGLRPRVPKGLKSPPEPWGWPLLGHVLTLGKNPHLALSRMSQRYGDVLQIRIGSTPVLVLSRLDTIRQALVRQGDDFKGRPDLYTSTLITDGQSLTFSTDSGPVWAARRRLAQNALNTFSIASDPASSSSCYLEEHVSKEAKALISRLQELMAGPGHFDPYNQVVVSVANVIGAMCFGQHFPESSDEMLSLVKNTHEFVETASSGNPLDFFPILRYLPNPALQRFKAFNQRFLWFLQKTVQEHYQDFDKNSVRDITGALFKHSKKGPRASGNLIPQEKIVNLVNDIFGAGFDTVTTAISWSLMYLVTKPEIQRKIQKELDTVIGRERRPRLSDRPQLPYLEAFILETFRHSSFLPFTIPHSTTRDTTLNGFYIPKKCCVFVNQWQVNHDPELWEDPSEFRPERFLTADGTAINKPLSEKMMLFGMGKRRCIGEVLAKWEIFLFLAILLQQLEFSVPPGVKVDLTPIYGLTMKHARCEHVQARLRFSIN

Experiment [9] has as its target Voltage-gated inwardly rectifying potassium channel KCNH2 (Homo sapiens) (UniProt Q12809). The experiment in a line: Human Ether-a-go-go-Related Gene (hERG) channel small molecule antagonists: fluorescence cell-based qHTS assay (AID 1671200). An outline of the steps:
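Thallium served as the potassium surrogate; its influx into dye-loaded U2OS cells carrying the channel was measured by fluorescence over 2 min.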
On the technique in general: The hERG channel carries a current that helps repolarise heart muscle cells.

Experiment [10] concerns the target Cytochrome P450 3A4 (Homo sapiens) (UniProt P08684). The experiment in a line: Cytochrome P450 Family 3 Subfamily A Member 4 (CYP3A4) small molecule antagonists: luciferase reporter qHTS assay (AID 1671201). Also: nearly all actives have a fitted effect of over 50% in size. Also: potency is read from the fitted curve at half-maximal effect. As to activity change, negative = inhibition: series mostly up to about 120 µM. In a few lines:
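Relative luminescence units after 20 min with luciferin detection reagent served as read-out. Beforehand, CYP3A4 turned over a proluciferin substrate for 1 h at room temperature with NADPH regeneration, following 10 min compound preincubation.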

Experiment [11] has as its target Nuclear receptor subfamily 1 group I member 2 (Homo sapiens) (UniProt O75469). The experiment in a line: Human pregnane X receptor (PXR) small molecule agonists, qHTS assay (AID 1346982). Also: nearly all actives have a fitted effect of over 35% in size. Also: potency is read from the fitted curve at half-maximal effect. An outline of the steps: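 Luminescence (ONE-Glo, 30 min RT) after 24 hr compound exposure of PXR-Luc HepG2 cells; cells rested 5 hr post-plating in 5% charcoal-stripped FBS medium.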

Experiment [12] concerns the target Cytochrome P450 2C19 (Homo sapiens) (UniProt P33261). The experiment in a line: Cytochrome P450 Family 2 Subfamily C Member 19 (CYP2C19) small molecule antagonists: luciferase reporter qHTS assay (AID 1671197). Also: nearly all actives have a fitted effect of over 65% in size. Also: potency is read from the fitted curve at half-maximal effect. As to activity change, negative = inhibition: series mostly up to about 120 µM. In a few lines:
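Quantitative high-throughput screen of the Tox21 library using CYP2C19 with proluciferin substrate. Reaction: NADPH regeneration, 37C, 1 h, after 10 min compound preincubation at room temperature. Readout: luminescence.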

In experiment [13] the target is Nuclear receptor subfamily 1 group I member 2 (Rattus norvegicus) (UniProt Q9R1A7). Description: Rat pregnane X receptor (rPXR) activation by small molecules, qHTS assay (AID 1346983). Also: nearly all actives have a fitted effect of over 20% in size. The note with it: rPXR luciferase reporter cells, One-Glo luminescence, 24 h; max activation: stronger effect = higher value. An outline of the steps:
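Cell-based rPXR activation assay: rPXR cells, 2,000 per well, rested 5hr at 37 C, then exposed to compounds in DMSO for 24 hr at 37 C. Luciferase activity read by One-Glo luminescence after 30 min at room temperature.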

Experiment [14] deals with Nuclear receptor subfamily 1 group I member 2 (Homo sapiens) (UniProt O75469). The experiment in a line: CYP3A4 induction through human pregnane X receptor (PXR) by small molecules, qHTS assay (AID 1346984). Also: nearly all actives have a fitted effect of over 40% in size. An outline of the steps: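 DPX-2 reporter cells; 24h cpd, 37C; Luciferin-IPA 3uM final x3h; One-Glo 30 min RT; lumi read.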
Nuclear receptor subfamily 1 group I member 2 (Homo sapiens), sequence (O75469 whole entry, looked up): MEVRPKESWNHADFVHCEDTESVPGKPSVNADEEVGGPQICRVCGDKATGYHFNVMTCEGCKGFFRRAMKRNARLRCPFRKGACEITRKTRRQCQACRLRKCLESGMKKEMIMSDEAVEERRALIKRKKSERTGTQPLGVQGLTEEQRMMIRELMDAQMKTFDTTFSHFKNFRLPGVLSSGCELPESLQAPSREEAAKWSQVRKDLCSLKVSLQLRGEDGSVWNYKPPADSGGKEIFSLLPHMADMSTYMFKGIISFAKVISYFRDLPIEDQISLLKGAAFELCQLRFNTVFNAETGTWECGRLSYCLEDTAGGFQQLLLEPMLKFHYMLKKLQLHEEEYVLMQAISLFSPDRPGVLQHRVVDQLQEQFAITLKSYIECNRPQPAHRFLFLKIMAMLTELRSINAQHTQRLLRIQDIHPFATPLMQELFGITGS
Experiment [15] shares this target. The experiment in a line: Human pregnane X receptor (PXR) activation by small molecules, qHTS assay (AID 1346985). Also: nearly all actives have a fitted effect of over 40% in size. In a few lines:
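DPX-2 cells (HepG2 co-transfected with a PXR response element and a CYP3A4-promoter luciferase construct) were seeded at 2,000 per well, rested 5 hr at 37C, then exposed to DMSO-dissolved compounds for 24 hr. Activation was read as luciferase luminescence.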
In general terms: Quantitative high-throughput screening tests each substance at several concentrations.

SMILES strings stand for the structures. A number with no mark means an inactive call. Results filed as inconclusive are left out. The source made the active and inactive calls. Calls follow the shape of the dose curve; as a rule, active = well fitted curve in the direction sought with a large enough effect in the repeat runs; inconclusive = weak or mixed curves; inactive = no such curve, though single readings can be large; an effect the other way counts as inactive or inconclusive.
% is scaled to controls: 0 for no effect and ±100 for the full control effect.

Cytochrome P450 2D6 (Homo sapiens), sequence (P10635 whole entry, looked up): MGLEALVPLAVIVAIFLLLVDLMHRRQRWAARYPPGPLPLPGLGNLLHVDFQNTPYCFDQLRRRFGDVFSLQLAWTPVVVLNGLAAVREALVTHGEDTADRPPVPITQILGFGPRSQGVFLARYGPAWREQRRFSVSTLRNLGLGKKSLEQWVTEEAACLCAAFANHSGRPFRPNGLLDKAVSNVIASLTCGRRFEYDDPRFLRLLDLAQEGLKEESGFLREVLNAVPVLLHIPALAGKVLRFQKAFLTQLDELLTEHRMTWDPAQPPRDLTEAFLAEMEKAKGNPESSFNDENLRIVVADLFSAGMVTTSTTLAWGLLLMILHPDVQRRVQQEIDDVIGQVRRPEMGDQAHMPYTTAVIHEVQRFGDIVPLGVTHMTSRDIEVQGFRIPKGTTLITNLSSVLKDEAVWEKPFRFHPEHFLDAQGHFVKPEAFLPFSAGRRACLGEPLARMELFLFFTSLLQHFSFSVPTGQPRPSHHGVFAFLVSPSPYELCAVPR
Cytochrome P450 3A4 (Homo sapiens), sequence (P08684 whole entry, looked up): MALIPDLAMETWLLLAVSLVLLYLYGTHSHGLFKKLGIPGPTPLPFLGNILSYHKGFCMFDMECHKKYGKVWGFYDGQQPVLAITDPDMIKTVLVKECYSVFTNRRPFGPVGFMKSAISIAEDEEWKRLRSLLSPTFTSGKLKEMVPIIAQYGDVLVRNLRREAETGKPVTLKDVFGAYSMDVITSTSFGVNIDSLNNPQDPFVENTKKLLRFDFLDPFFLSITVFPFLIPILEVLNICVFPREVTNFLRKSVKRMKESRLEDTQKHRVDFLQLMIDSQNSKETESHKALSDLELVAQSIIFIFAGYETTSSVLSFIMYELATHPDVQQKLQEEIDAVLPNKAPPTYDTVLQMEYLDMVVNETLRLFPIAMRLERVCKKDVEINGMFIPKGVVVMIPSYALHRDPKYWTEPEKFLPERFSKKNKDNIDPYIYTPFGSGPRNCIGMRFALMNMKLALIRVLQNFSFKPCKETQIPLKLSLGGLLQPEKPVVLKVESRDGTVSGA
Cytochrome P450 2C19 (Homo sapiens), sequence (P33261 whole entry, looked up): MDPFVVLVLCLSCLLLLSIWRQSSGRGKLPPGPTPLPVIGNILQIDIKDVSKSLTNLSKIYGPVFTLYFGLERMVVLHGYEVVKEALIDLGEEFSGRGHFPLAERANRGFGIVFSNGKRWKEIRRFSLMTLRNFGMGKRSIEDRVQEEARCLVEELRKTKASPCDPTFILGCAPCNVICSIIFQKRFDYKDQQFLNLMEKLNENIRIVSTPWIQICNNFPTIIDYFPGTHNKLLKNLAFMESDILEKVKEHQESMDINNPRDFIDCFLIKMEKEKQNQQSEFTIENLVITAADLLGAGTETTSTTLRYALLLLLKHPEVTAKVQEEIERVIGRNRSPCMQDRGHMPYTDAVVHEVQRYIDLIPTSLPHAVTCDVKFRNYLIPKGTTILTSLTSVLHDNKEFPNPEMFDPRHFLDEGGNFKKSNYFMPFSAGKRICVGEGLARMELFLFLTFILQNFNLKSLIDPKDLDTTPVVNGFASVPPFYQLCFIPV
Voltage-gated inwardly rectifying potassium channel KCNH2 (Homo sapiens), sequence (Q12809 whole entry, looked up): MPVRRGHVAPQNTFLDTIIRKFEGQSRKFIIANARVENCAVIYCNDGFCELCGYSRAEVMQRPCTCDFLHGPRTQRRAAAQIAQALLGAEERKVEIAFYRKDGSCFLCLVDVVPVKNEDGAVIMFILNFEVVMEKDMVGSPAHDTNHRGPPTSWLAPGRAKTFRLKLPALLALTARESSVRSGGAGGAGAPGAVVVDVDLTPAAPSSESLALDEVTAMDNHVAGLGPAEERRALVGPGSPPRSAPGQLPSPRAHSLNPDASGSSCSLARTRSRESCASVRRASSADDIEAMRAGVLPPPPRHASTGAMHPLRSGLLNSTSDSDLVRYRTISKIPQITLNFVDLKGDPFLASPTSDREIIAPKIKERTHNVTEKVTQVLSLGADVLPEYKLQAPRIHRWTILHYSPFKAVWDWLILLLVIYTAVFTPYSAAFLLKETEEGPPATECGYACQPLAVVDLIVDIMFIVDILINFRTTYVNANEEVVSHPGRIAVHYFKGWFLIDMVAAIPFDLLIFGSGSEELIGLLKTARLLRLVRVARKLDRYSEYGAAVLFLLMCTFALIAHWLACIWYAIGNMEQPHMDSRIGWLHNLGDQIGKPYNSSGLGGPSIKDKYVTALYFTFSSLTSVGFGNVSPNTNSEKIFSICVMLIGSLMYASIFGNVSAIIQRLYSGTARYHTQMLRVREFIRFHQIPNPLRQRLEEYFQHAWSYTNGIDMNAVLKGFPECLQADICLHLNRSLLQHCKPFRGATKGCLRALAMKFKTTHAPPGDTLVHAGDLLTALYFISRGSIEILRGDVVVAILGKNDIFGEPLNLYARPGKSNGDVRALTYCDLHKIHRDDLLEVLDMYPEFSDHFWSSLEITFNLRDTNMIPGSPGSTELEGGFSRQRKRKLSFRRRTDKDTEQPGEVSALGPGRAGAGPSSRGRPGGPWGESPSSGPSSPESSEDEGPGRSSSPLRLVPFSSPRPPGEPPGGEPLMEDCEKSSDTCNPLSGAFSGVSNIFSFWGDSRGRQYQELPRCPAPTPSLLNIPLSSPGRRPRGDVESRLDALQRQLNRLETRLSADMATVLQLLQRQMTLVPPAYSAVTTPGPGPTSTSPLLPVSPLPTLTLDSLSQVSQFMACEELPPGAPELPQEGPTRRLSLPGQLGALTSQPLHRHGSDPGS
Cytochrome P450 2C9 (Homo sapiens), sequence (P11712 whole entry, looked up): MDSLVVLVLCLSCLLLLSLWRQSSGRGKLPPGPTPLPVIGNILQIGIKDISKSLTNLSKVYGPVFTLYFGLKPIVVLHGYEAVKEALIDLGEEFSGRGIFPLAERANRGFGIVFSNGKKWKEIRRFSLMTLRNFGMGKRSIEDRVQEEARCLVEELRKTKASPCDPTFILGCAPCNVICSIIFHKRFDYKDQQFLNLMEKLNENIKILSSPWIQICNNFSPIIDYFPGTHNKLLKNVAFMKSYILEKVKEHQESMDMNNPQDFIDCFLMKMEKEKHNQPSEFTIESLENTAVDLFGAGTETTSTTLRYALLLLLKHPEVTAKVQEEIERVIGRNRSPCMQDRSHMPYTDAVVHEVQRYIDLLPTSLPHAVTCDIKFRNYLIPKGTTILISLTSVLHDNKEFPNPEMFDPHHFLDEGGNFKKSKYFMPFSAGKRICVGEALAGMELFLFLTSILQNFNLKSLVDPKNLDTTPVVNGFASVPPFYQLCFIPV
Nuclear receptor subfamily 1 group I member 2 (Rattus norvegicus), sequence (Q9R1A7 whole entry, looked up): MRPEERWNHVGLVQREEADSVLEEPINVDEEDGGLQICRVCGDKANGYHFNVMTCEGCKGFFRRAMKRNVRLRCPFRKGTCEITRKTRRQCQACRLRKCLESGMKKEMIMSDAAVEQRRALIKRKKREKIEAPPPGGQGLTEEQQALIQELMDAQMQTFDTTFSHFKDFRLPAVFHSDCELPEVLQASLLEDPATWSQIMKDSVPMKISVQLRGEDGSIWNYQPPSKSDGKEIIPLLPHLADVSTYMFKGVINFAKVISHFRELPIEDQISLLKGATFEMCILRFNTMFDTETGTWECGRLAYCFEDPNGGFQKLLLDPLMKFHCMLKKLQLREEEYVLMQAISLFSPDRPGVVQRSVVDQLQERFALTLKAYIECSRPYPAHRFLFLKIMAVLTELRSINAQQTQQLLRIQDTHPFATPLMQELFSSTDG

In the case of `CCCCCCCCCC[N+](C)(C)[O-]`, the Potency result in experiment [1], in [3], in [5], in experiment [7], in experiment [8] and in experiment [9] was “inactive” in each case. In experiment [10], the Potency result was “inactive”. For the same compound, the compound was called inactive in experiment [2] and in experiment [4]. Besides, in experiment [6], the Potency was 35.6 µM (active).
Regarding `O=CN(CCO)CCO`, the Potency result in experiment [1], in experiment [3], in [11], in experiment [6], in [12] and in experiment [7] was “inactive” in each case. In addition, the Potency entry in [9] and in experiment [10] was “inactive” in each case. Also, the compound was classed as inactive in experiment [2] and in [4].
Consider `CCOC(=O)c1ccccc1`, for which the Potency result in experiment [1], in experiment [3], in experiment [5], in experiment [6], in experiment [12] and in experiment [7] was “inactive” each time. The Potency result in experiment [8], in [9] and in experiment [10] was “inactive” each time. The outcome in experiment [2] and in [4] was inactive.
`NCCCC(N)(C(=O)O)C(F)F` (stereo unspecified): the Potency result in [1], in experiment [3], in experiment [5] and in experiment [9] was “inactive” each time. The result in experiment [2] and in experiment [4] was inactive.
As for `CO[Si](C)(OC)c1ccccc1`, the Potency result in experiment [1], in [3], in [6] and in experiment [9] was “inactive” in each case. Moreover, the result in experiment [2] and in experiment [4] was inactive. Further, the Potency in [11] was 30.6 µM (active); in experiment [12], 7.1 µM (active); in experiment [7], 35.6 µM (active); in experiment [10], 25.2 µM (active).
Regarding `CCN(CC#N)c1cccc(C)c1`, the Potency result in experiment [1], in [3], in experiment [5] and in [10] was “inactive” throughout. The outcome in experiment [2] and in [4] was inactive. Also, the values for the Potency in [12] and in [8] were 71 µM (active) and 28.3 µM (active), respectively.
On to `Cc1cc(C)c(N=Nc2c(O)c(S(=O)(=O)O)cc3cc(S(=O)(=O)O)ccc23)cc1C`, for which the figures for the activity change, negative = cytotoxicity in [1], in [3] and in [5] were -25% [at 8.39 µM], -8.22% [at 8.39 µM] and -13.8% [at 8.39 µM], respectively. Moreover, the caspase activation in [2] was -0.299% [at 8.39 µM]. For the same compound, the caspase-3/7 activation in [4] was -0.604% [at 8.39 µM]. For the same compound, the activity change, negative = inhibition in [6] is -11.1% [at 10.5 µM]; in experiment [12], 9.38% [at 10.5 µM]; in experiment [7], 1.8% [at 10.5 µM]; in experiment [9] it was -0.475% [at 6.97 µM]; in [10], 1.68% [at 10.5 µM].
Take `CC(=O)Nc1ccc(OCC(O)CNC(C)C)cc1` (stereo unspecified): the Potency result in [1], in experiment [3], in experiment [11], in experiment [14], in experiment [15] and in experiment [6] was “inactive” each time. Further, the Potency entry in experiment [12], in [7], in experiment [8], in experiment [9] and in experiment [10] was “inactive” each time. The result in experiment [2] and in experiment [4] was inactive. Further, the max activation in [13] was 0.433%.
For the compound `COCCOC[C@H](CC1(C(=O)NC2CCC(C(=O)O)CC2)CCCC1)C(=O)Oc1ccc2c(c1)CCC2` (stereo partly specified), the Potency result in experiment [1], in experiment [11], in [6], in experiment [12], in experiment [7] and in [8] was “inactive” each time. Moreover, in [9], the Potency entry was “inactive”. The compound was classed as inactive in experiment [2] and in experiment [4]. Further, the Potency in experiment [3] was 54.5 µM (active).
With `CC1=NN(c2cccc(S(=O)(=O)O)c2)C(=O)C1`, the Potency result in [1], in experiment [3], in [5], in experiment [6], in [12] and in experiment [7] was “inactive” throughout. The Potency entry in experiment [9] and in experiment [10] was “inactive” throughout. Besides, the result in experiment [2] and in experiment [4] was inactive. Also, in [8], the Potency was 44.8 µM (active).
For `CCCCc1ccc2c(n1)[C@@H](c1ccc(OC)cc1C[C@H](C)C(=O)O)[C@H](C(=O)O)[C@H]2c1ccc2c(c1)OCO2`, the Potency entry in experiment [1], in [3], in experiment [11], in experiment [12], in [8] and in experiment [9] was “inactive” in each case. Also, in experiment [10], the Potency entry is “inactive”. The outcome in experiment [2] and in [4] was inactive. Moreover, the Potency in [6] was 71 µM (active); in experiment [7] it was 35.6 µM (active).
